Out of some 310,000 compounds screened, about 14,000 (4.5%) showed an effect of 50% or more. The effect is printed as a negative number. For the sample, strong results were picked, then their nearest neighbours and some compounds at random.
The molecules below were run against human ether-à-go-go-related gene (hERG) potassium channel (human, UniProt Q12809) (assay: primary screen, population patch clamp on CHO cells stably expressing hERG; higher = less effect of the substance).
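Also: peak tail current of the secondary pulse compared with the same well before compound.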

Chain of human ether-à-go-go-related gene (hERG) potassium channel (Q12809 whole entry, looked up): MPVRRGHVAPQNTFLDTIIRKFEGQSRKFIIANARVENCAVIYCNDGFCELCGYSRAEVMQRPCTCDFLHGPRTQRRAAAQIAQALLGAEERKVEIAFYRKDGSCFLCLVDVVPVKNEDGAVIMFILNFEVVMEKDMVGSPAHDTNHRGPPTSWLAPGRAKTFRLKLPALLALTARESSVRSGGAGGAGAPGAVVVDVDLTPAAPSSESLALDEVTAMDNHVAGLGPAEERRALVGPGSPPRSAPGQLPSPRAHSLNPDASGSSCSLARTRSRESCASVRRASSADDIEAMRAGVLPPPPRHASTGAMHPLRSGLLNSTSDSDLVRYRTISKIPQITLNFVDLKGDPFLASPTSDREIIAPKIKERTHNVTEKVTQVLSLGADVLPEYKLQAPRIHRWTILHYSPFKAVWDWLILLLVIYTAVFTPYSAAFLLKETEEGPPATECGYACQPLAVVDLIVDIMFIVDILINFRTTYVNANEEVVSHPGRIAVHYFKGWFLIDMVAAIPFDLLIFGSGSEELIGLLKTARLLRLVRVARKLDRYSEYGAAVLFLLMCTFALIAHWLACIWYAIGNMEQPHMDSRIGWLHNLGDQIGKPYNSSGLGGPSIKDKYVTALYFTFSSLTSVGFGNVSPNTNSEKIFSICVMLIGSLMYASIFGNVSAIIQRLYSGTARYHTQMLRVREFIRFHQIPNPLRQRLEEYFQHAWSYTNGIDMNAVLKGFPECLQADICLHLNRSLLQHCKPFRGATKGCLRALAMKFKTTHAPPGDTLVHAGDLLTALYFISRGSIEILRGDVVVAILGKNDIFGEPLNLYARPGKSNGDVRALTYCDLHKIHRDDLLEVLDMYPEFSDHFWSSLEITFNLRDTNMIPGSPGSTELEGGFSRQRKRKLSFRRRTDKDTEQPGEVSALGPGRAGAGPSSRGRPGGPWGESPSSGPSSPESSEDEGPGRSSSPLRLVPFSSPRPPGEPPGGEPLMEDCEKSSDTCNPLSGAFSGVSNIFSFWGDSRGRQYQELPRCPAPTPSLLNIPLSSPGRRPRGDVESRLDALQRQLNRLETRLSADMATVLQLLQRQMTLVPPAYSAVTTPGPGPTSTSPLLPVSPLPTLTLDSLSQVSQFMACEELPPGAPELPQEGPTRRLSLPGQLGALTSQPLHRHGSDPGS

| SMILES | hERG current change (%, negative = inhibition) at 10uM [%] |
| --- | --- |
| COc1ccc(CCn2c(SCC(=O)Nc3cc(C)on3)nc3ccccc3c2=O)cc1OC | 0.454 |
| CC1CCN(CCCNC(=O)c2ccc(CSCc3cccc(Cl)c3)o2)CC1 | -74.8 |
| F[B-](F)(F)F.OCCCCC[NH+]=c1cc(-c2ccccc2)oc2ccc(Cl)cc12 | -80.3 |
| COc1cccc(-c2csc(/C(C#N)=C/Nc3cc4oc5ccccc5c4cc3OC)n2)c1 | 12.8 |
| CC(C)(C)OC(=O)COc1cc(F)ccc1[N+](=O)[O-] | -3.54 |
| CCn1c(SCC(=O)Nc2cc(C)on2)nnc1-c1ccco1 | -4.87 |
| COc1nc2c(C)cccc2cc1-c1noc(-c2ccco2)n1 | -8.01 |
| Cl.OCCNc1nc(Nc2ccc(Br)cc2)nc2ccccc12 | -36.3 |
| O=C(CN1CCN(C(=O)c2cccc(S(=O)(=O)N3CCCC3)c2)CC1)Nc1ccccc1Cl | -66.8 |
| Cc1cc(N2CCN(S(=O)(=O)c3ccc(Br)cc3)CC2)n2ncnc2n1 | -76.9 |
| O=C(NCCCN1CCCC1)c1ccc(CSCc2cccc(Cl)c2)o1 | -61.8 |
| Cc1ccc(S(=O)(=O)N2c3ccccc3OCC2C(C)(C)C)cc1 (stereo not drawn) | 4.08 |
| C[C@]12C[C@H](O)[C@@H]3c4ccc(O)cc4CCC3[C@@H]1CCC2=O (stereo partly drawn) | 9.39 |
| NC(=O)N/N=C/C=C/c1ccc(F)cc1 | 8.5 |
| O=C(OCc1cncs1)c1ccccc1Cl | 6.6 |
| O=C(CSc1ccccc1)Nc1ccc(N2CCN(c3ccccc3)CC2)c(F)c1 | 10.9 |
| O=c1[nH]c(=S)n(CCC2=CCCCC2)c(O)c1C=NCc1cccnc1 | -0.946 |
| CCOc1ccc(S(=O)(=O)Nc2cccc(C(=O)NCC3(N4CCCCC4)CCCCC3)c2)cc1 | -71.6 |
| Cc1nc2ccc(S(=O)(=O)NCC(=O)N3CCc4ccccc4C3)cc2s1 | 0.862 |

| SMILES | hERG current change (%, negative = inhibition) at 10uM [%] |
| --- | --- |
| Cc1nc(SCC(=O)Nc2cccc(Cl)c2)n[nH]1 | 6.87 |
| CCN(C(=O)CCS(=O)(=O)c1cc2c(cc1Cl)NC(=O)CO2)c1ccccc1 | -21.8 |
| O=C(COC(=O)CNC(=O)c1ccccc1F)Nc1ccc2[nH]c(=O)[nH]c2c1 | 10.2 |
| O=C(NC1CC(=O)N(c2cccc(F)c2)C1)N1CCN(C(=O)c2ccco2)CC1 (stereo not drawn) | -26.1 |
| CC1(C)CC(=O)C=C(c2ccc3[nH]ccc3c2)C1 | 1.61 |
| COC(=O)[C@H](CCSC)NC(=O)Nc1ccc(OC)c(Cl)c1 | -6.64 |
| C[C@H](N)C(=O)N1CCC(C(=O)N[C@@H](Cc2ccccc2)C(=O)Nc2ccc(F)cc2)CC1 | -5.88 |
| CSc1ccc(S(=O)(=O)N2CCC(C(=O)Nc3ccccc3C(F)(F)F)CC2)cc1 | 7.69 |
| Cc1csc(=O)n1CCC(=O)OCC(=O)c1ccc(Br)cc1 | -18.4 |
| CCCCNC(=O)C1CCN(Cc2ccccn2)CC1 | 12 |
| Cc1nc2sccn2c(=O)c1CCN1CCC(=C(c2ccccc2)c2ccc(F)cc2)CC1 | -78 |
| O=C(CSc1nc2ccccc2[nH]1)NCc1ccco1 | -1.16 |
| CCCCCn1c(N)c(-c2nc3ccccc3s2)c2c([N+](=O)[O-])nn(CC)c(=O)c21 | 5.78 |
| O=C(Nc1cccc(S(=O)(=O)N2CCCCC2)c1)c1ccc([N+](=O)[O-])o1 | -51.4 |
| COc1cccc(CN2CCNC(=O)C2CC(=O)NCCCn2ccnc2)c1 (stereo not drawn) | 37.2 |
| Cc1ccc(-n2nc(C(=O)O)cc2-c2ccccc2)cc1 | 14.5 |
| O=c1cc(-c2ccccc2)cc(-c2ccccc2)n1CCO | -21.5 |
| Cc1ccc(C2(c3ccccc3)NC(=O)N(CC(=O)NC3CCS(=O)(=O)C3)C2=O)cc1C (stereo not drawn) | -9.17 |
| Cc1ccc(C)c(CN2C(=O)CSc3ccc(C(=O)N4CCCC4)cc32)c1 | -17 |

| SMILES | hERG current change (%, negative = inhibition) at 10uM [%] |
| --- | --- |
| CCOc1cc(CNCCc2ccccc2F)ccc1OC.O=C(O)C(=O)O | -42.1 |
| CC(=O)OC(C(=O)NCc1ccc(F)cc1)c1ccccn1 (stereo not drawn) | 4.52 |
| Cc1cc(C(=O)CN2CCN(CC(=O)Nc3ccc(F)cc3)CC2)c(C)n1C1CC1 | -74.5 |
| CN1CCN(Cc2nc3ccccc3c(=O)[nH]2)CC1 | 6.57 |
| Cc1ccc(OC(=S)Nc2ccc(F)cc2)cc1 | 7.01 |
| C/C=C(\C)C(=O)NCCN1C2=NC[C@H](C)N2C[C@@H]1Cc1ccc(OC)cc1 | -4.7 |
| CCOC(=O)N1CCN(CCC(=O)Nc2ccc(F)c(F)c2)CC1 | 0.204 |
| CCCCOC(=O)C(C#N)c1nc2ccccc2nc1N1CCOCC1 (stereo not drawn) | -12.8 |
| COc1ccc(CN2CCN(C(C)C(=O)N3CCc4ccccc43)CC2)cc1OC (stereo not drawn) | -74 |
| CCOC(=O)CSc1nnc(-c2ccco2)n1-c1ccc(C)cc1 | -61.9 |
| Cc1ccc(CNC(=O)/C=C/C(=O)O)cc1 | -15.4 |
| O=C1c2ccc(Oc3ccc4c(c3)C(=O)N(CCCO)C4=O)cc2C(=O)N1CCCO | -1.78 |
| COc1ccc(C(=O)c2oc3ccccc3c2NC(C)=O)cc1 | 0.829 |
| CCOC(=O)N1CCN(CCCc2ccccc2)CC1 | -6.26 |
| CCCC(=O)NC(C)c1nc2ccccc2n1C(C)C (stereo not drawn) | 8.05 |
| COc1ccc(C2=NCC(=O)N(CC(=O)NCc3ccco3)c3sc4c(c32)CCCC4)cc1OC | -17.3 |
| Cc1ccc([N+](=O)[O-])cc1S(=O)(=O)NCCc1cn2ccccc2n1 | -2.95 |
| CCC(C)N=CC1=C(O)CC(c2ccccc2)CC1=O (stereo not drawn) | -4.11 |
| O=C(COC(=O)c1ccc(S(=O)(=O)N2CCCC2)cc1)NCc1ccco1 | -10.1 |
